Laboratory results from PubChem BioAssay AID434989 (The Scripps Research Institute Molecular Screening Center, 2010).
Screen size: about 330,000 compounds; about 1,400 (0.42%) were called active. The entries come from a sample that favours actives as a whole. Values without a mark were called inactive.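 How the source made its calls: active means inhibition above its plate's threshold, mean inhibition of all tested compounds on the plate plus 3 SD (cut at about 37% in these data); inactive means the rest.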

Molecular target: Orexin/Hypocretin receptor type 1 (Homo sapiens) (UniProt O43613)
Sequence (O43613 whole entry, looked up): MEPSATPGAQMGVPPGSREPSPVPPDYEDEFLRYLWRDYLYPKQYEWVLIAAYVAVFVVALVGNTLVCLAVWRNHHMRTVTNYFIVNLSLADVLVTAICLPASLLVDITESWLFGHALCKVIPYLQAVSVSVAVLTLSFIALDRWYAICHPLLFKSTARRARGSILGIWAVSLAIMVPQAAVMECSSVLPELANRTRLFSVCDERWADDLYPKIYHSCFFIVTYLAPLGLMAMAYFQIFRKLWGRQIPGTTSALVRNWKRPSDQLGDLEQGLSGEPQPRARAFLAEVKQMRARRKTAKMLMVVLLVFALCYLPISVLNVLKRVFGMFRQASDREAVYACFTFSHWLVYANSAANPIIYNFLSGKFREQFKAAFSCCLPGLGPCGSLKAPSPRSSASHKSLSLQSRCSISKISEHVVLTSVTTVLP
Assay: OX1R (HCRTR1) antagonists, primary screen, fluorescence, CHO/OX1R cells, Fluo-8 calcium, orexin A (AID 434989);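 further: 0% = orexin A challenge wells and 100% = SB-334867-A antagonist wells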
Conditions: Fluo-8 calcium fluorescence, at 5 µM, stronger effect = higher value

Q: How did the inhibition turn out when `O=C1c2ccccc2C(=O)N1c1cccc2ccccc12` was run?
A: The inhibition was -17%.

Q: `Cc1ccc(C)c(N2CCN(C(=O)CCc3nc(-c4cccc(C(F)(F)F)c4)no3)CC2)c1` was tested. Which inhibition did it give?
A: Its inhibition is -15.5%.

Q: With `O=C(Nc1cccc2cccnc12)c1cccc(Cl)c1` as the compound, how does the inhibition read?
A: Its inhibition is -10.3%.

Q: `COc1ccc(C(=O)NC2CCCc3c2cnn3-c2cccc(C)c2C)c(OC)n1` (configuration not stated) was tested. Which inhibition did it give?
A: Its inhibition is 44.8% (active).

Q: With `CN[C@H](C(=O)NC[C@H]1O[C@@H](n2cnc3c(N)ncnc32)[C@H](O)[C@@H]1O)[C@@H](C)OCc1ccccc1` as the compound, how does the inhibition read?
A: Its inhibition is -13.1%.

Q: For `CCOC(=O)C1=CN(Cc2ccc(Br)cc2)S(=O)(=O)N(C)C1C` (configuration not stated), which inhibition is on record?
A: The inhibition was -12.4%.

Q: For `O=[N+]([O-])c1c(NCCO)cc(Sc2nc3ccccc3s2)c2nonc12`, which inhibition is on record?
A: The inhibition was 59.3% (active).

Q: With `O=C(N/N=C/c1sc(N2CCCCC2)nc1-c1cccs1)c1cccnc1` as the compound, how does the inhibition read?
A: The inhibition was 44.9% (active).

Q: For `COc1ccc(Nc2oc(-c3ccccc3Cl)nc2C#N)cc1`, which inhibition is on record?
A: The inhibition was -16.2%.

Q: For `C[C@@H](CN1CCC[C@H]1CN1C(N)=NC[C@@H]1Cc1ccccc1)N1C[C@@H](Cc2ccccc2)N(CCCC2CCCC2)C1=N`, which inhibition is on record?
A: Its inhibition is -9.98%.

Q: `CCC(C(=O)NCc1ccc(OC)cc1)n1nc(C)n2c(cc3occc32)c1=O` (configuration not stated) was tested. Which inhibition did it give?
A: The inhibition was -43.4%.

Q: Which inhibition does the source give for `CCNC(=O)CSc1nc(-c2ccccc2)cs1` here?
A: The inhibition was 4.28%.

Q: Which inhibition does the source give for `Cc1cc(C(=O)NC2CCCc3c2cnn3-c2cccc(C)c2C)c(C)o1` (configuration not stated) here?
A: The inhibition was 26.6%.

Q: Which inhibition does the source give for `C[C@H](CO)N1C[C@H](C)[C@@H](CN(C)Cc2ccc(-c3ccccc3)cc2)Oc2ccc(NC(=O)Cn3cnnn3)cc2C1=O` here?
A: The inhibition was -7.92%.

Q: With `Cc1ccc(S(=O)(=O)N2[C@@H](c3cccc(Cl)c3)C(C(=O)O)=CC[C@H]2c2ccc(Cl)c(Cl)c2)cc1` as the compound, how does the inhibition read?
A: Its inhibition is 42%.

Q: For `CC(=O)N1CCCc2cc(S(=O)(=O)N3CCCC(C(=O)N4CCN(c5cccc(Cl)c5)CC4)C3)ccc21` (configuration not stated), which inhibition is on record?
A: Its inhibition is 72.6% (active).

Q: Which inhibition does the source give for `CCc1ccccc1OCC(=O)Nc1ccc2c(c1)OCCO2` here?
A: The inhibition was 3.6%.

Q: For `C/C(N)=C(/C#N)C(=O)COC(=O)c1cc(-c2ccc(C)cc2)nc2ccccc12`, which inhibition is on record?
A: Its inhibition is 47.2% (active).

Q: How did the inhibition turn out when `COc1ccc2[nH]c3c(c2c1)CCN1C(=O)C(CC(=O)NCc2cccc(C(F)(F)F)c2)C[C@H](C(=O)N2CCOCC2)[C@@]31C` (some centres not stated) was run?
A: The inhibition was -21.4%.

Q: How did the inhibition turn out when `CCOc1ccc(N2CC(C(=O)NCCN3C(=O)S/C(=C\c4cccnc4)C3=O)CC2=O)cc1` (configuration not stated) was run?
A: Its inhibition is -17.9%.

Q: For `CN(c1ccccc1)S(=O)(=O)c1cccc(NC(=O)Cc2c(F)cccc2Cl)c1`, which inhibition is on record?
A: Its inhibition is 11.3%.

Q: With `CCNC(=O)N(CC)C[C@H]1N[C@@](CC)(C(=O)OC)[C@H]2C(=O)N(Cc3ccccc3)C(=O)[C@@H]12` as the compound, how does the inhibition read?
A: The inhibition was 4.29%.
